Assay results taken from PubChem BioAssay (NCI).
About 79,000 compounds went through this panel and 15% of them were active in at least one assay; those are over-represented in the sample as a whole. Active and inactive are the calls of the source. Rule as the data show it: active = growth inhibition above about 70%; inactive = the rest.

Legend:
[1] = NCI Yeast Anticancer Drug Screen. Data for the rad50 strain (AID 155);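 also: 0% = growth of vehicle-only cultures of the same strain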; conditions: S. cerevisiae rad50 strain growth inhibition; at 50.0 µM; hits give high values
Outline: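 Compounds were tested on a yeast strain with an engineered DNA damage repair alteration; the reported value is growth inhibition normalised to vehicle treatment.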

[2] = NCI Yeast Anticancer Drug Screen. Data for the mec2-1 strain (AID 157); conditions: S. cerevisiae mec2-1 strain, at 50.0 µM, hits give high values
Outline: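 Test agents were screened against the mec2-1 yeast strain, with defined DNA repair or cell cycle alteration. Growth was scored as inhibition against vehicle-only controls.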

[3] = NCI Yeast Anticancer Drug Screen. Data for the sgs1 mgt1 strain (AID 161);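 also: 0% = growth of cultures given vehicle only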; conditions: S. cerevisiae sgs1 mgt1 strain, at 50.0 µM, hits give high values
Outline: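 Inhibition of yeast growth, normalised to vehicle-treated controls, is reported for a strain bearing genetic alterations in DNA damage repair.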

[4] = NCI Yeast Anticancer Drug Screen. Data for the cln2 rad14 strain (AID 165);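 also: 0% = growth equal to vehicle treated cultures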; conditions: S. cerevisiae cln2 rad14 strain, at 50.0 µM, hits give high values
Outline: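 Growth of compound-exposed yeast (cln2 rad14 genotype) measured and expressed as inhibition relative to vehicle.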

[5] = NCI Yeast Anticancer Drug Screen. Data for the bub3 strain (AID 167); conditions: S. cerevisiae bub3 mutant strain, at 50.0 µM, hits give high values
Outline: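 Growth of a checkpoint-deficient yeast mutant is measured after compound exposure. Values represent inhibition relative to vehicle.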

[6] = NCI Yeast Anticancer Drug Screen. Data for the mlh1 rad18 strain (AID 175); conditions: S. cerevisiae mlh1 rad18 strain growth inhibition; at 50.0 µM; hits give high values
Outline: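 In this whole-cell yeast screen, a strain with altered DNA damage repair is challenged with compound, and its growth is measured against matched vehicle-treated controls.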

Measured: growth inhibition

O=C1CC2CCCCC2=C1O (stereo not drawn)
inactive: [1] 18.4% | [2] -11.2% | [3] 14.1% | [4] 17.9% | [5] -3.1% | [6] 13.8%

CC(Sc1ccc([N+](=O)[O-])cn1)C(=O)O (stereo not drawn)
inactive: [1] 2.55% | [2] 12.9% | [3] 13.5% | [4] -37% | [5] -25.9% | [6] 30.9%

Cc1ccc2c(c1)C(C(C)C)CCC2(C)C (stereo not drawn)
inactive: [1] 5.3% | [2] -8.1% | [3] 2.95% | [4] 4.85% | [5] -0.6% | [6] 0.7%

O=[N+]([O-])c1ccc2c(Cl)c3ccccc3nc2c1
inactive: [1] 20.1% | [2] 24.1% | [3] 2% | [4] 17.6% | [5] 34.2% | [6] 16.6%

c1c[nH]c(C2Nc3ccccc3CO2)c1 (stereo not drawn)
inactive: [1] -11.4% | [2] -13.2% | [3] -18.9% | [4] -22.6% | [5] 1.3% | [6] 9.85%

CN1C(=O)OC2C3NC(=O)OC3C(O)C(O)C21 (stereo not drawn)
inactive: [1] -7.85% | [2] -12.3% | [3] -6.3% | [4] -1.15% | [5] -6.15% | [6] -8.95%

CNC(=O)c1cccc([N+](=O)[O-])c1
inactive: [1] 32.1% | [2] 19.8% | [3] 21.7% | [4] -31.2% | [5] 7.25% | [6] 30.2%

COc1ccc(N2CCN(CC(O)COc3ccc(Cl)cc3)CC2)cc1 (stereo not drawn)
active: [1] 70.8% | [3] 75%
inactive: [2] 18.9% | [4] 14.9% | [5] 13.8% | [6] 28.5%

C=C(C)Cc1c(C)c(Cl)cc(Cl)c1OC(=O)Nc1ccccc1
inactive: [1] 31.8% | [2] 9.6% | [3] 30.6% | [4] 9.35% | [5] 29.9% | [6] 19.7%

Cc1cc(=O)[nH]n1-c1ccc([N+](=O)[O-])cc1
inactive: [1] 6.15% | [2] -2.4% | [3] 5.3% | [4] -9.8% | [5] -1.7% | [6] 14.8%

NC(=S)N/N=C(\CCC(=O)Nc1ccccc1[N+](=O)[O-])CC(=O)c1ccco1
inactive: [1] -1.55% | [2] -1.95% | [3] -19.9% | [4] 27.4% | [5] -19.8% | [6] 6.3%

Cc1cc[n+]2c(c1)-c1cc(C)cc[n+]1CC2
inactive: [1] 26.7% | [2] 1.15% | [3] 14.3% | [4] -10.8% | [5] 0.6% | [6] 6.3%

Cc1cc(O)c(C(C)C)cc1S(=O)(=O)O
inactive: [1] 0.7% | [2] 0.2% | [3] 3.75% | [4] -1.5% | [5] 3.25% | [6] 5.15%

CN1CCN(P(=O)(c2ccccc2)N2CCN(C)CC2)CC1
inactive: [1] 32.3% | [2] 7.85% | [3] 29.6% | [4] 20.1% | [5] -1.1% | [6] 30.7%

COC(=O)/C(C#N)=C1\CCC(O)N1C (stereo not drawn)
inactive: [1] 11.9% | [2] -10.8% | [3] 5.8% | [4] 6.2% | [5] 3% | [6] 9.6%

CN(C=C(C#N)C#N)c1ccccc1
inactive: [1] 8.7% | [2] -4.65% | [3] -0.1% | [4] -3.95% | [5] 9.05% | [6] 16.4%

CC1C(=O)OC(C)(C)C1(C)C (stereo not drawn)
inactive: [1] 22.4% | [2] -16.3% | [3] 4.75% | [4] -41.6% | [5] 0.2% | [6] -10.4%

CC1OC(C)(c2ccc(Cl)cc2)OCC1(C)C (stereo not drawn)
inactive: [1] -2.45% | [2] -1.15% | [3] 2.5% | [4] -26.6% | [5] 17.8% | [6] 16.9%

O=[N+]([O-])c1ccc2[nH]ncc2c1
inactive: [1] 19.2% | [2] -8.05% | [3] 0.35% | [4] -3.15% | [5] 8.45% | [6] 13.7%

OCc1cc2ccccc2c2c3c(ccc12)OCO3
inactive: [1] 39.9% | [2] 4.6% | [3] 20.7% | [4] -37.9% | [5] -1.05% | [6] 15.9%

C=C(C)CC1CN2CCc3cc(OC)c(OC)cc3C2CC1=O (stereo not drawn)
inactive: [1] 25.3% | [2] 6.85% | [3] 24.8% | [4] 18.8% | [5] 43.6% | [6] 26.6%

CCNC(=O)C(C(=O)OCCN(CC)CC)c1ccccc1 (stereo not drawn)
inactive: [1] 2.05% | [2] 5.7% | [3] -3.3% | [4] -1.05% | [5] -14.7% | [6] 16.7%

COc1ccc(C2=C(C#N)C(=C(C#N)C#N)NC(N)=C2C#N)cc1
inactive: [1] -11.1% | [2] -1.25% | [3] -21.8% | [4] -4.75% | [5] -19.4% | [6] -17.4%

CCOC(=O)c1ccc(-n2c(SCC)nc3sc(C)c(C)c3c2=O)cc1
inactive: [1] -18.9% | [2] -17.8% | [3] -40.5% | [4] -38.5% | [5] -31.8% | [6] -29.3%

Nc1nc(=O)n(CCCOc2ccc([N+](=O)[O-])c(Cl)c2)cc1-c1ccc(Cl)c(Cl)c1
inactive: [1] -1.2% | [2] -8.2% | [3] -5.4% | [4] -21.4% | [5] -3.15% | [6] 6.2%

CCOc1ccc2ccccc2c1N
inactive: [1] 44% | [2] 15.4% | [3] 24.3% | [4] 4.8% | [5] 51.7% | [6] 46.7%

[O-][n+]1cc(N=Nc2ccc(Cl)cc2)nn1-c1ccc(Cl)cc1
inactive: [1] -11.6% | [2] -33.8% | [3] -8.5% | [4] 9.85% | [5] -1.1% | [6] -14.3%

CN(C)CC1CCCCCCCCCC(CN(C)C)C1=O (stereo not drawn)
inactive: [1] -26.4% | [2] 19.9% | [3] -11.3% | [4] -1.6% | [5] -21.4% | [6] 66.7%

O/N=C/C(=Nc1ccc2ccccc2c1)NO
inactive: [1] 41% | [2] 3.25% | [3] -4.5% | [4] -18.2% | [5] -8.45% | [6] 23.5%

CNC(=O)OCc1c(COC(=O)NC)c2n(c1C)CCS2(=O)=O
inactive: [1] -1.25% | [2] -18.3% | [3] -8.15% | [4] -9.95% | [5] 0.35% | [6] 15.2%

Cc1cc(=O)[nH]c(Nc2nc3cc(C)c(C)cc3[nH]2)n1
inactive: [1] 9.6% | [2] -4.9% | [3] 2.05% | [4] 9.2% | [5] -8.2% | [6] -8.4%

Cc1c(C(=O)O)c2ccccc2[nH]c1=O
inactive: [1] -2.85% | [2] -1.25% | [3] 2.85% | [4] -40% | [5] -13.2% | [6] 2.5%

O=C(Nc1ccc(S(=O)(=O)NC2CCCCC2)cc1)OC1CCCCCC1
inactive: [1] 2.6% | [2] -1.25% | [3] 7.75% | [4] 4.35% | [5] -1.95% | [6] -0.85%

COc1cc(CNc2cnc3cc(N)ccc3n2)cc(OC)c1OC
inactive: [1] -32.5% | [2] -26.8% | [3] -66.3% | [4] -18% | [5] -21.7% | [6] -30.6%

c1ccc(OCCCCN2CCNCC2)cc1
inactive: [1] 1.85% | [2] -14.3% | [3] 14.3% | [4] -10.1% | [5] 8.3% | [6] -10.2%

C[N+]1(C)C2C=CCC1CSC2 (stereo not drawn)
inactive: [1] 4.55% | [2] 0.15% | [3] -3.8% | [4] 3.65% | [5] 2.75% | [6] 12.8%

CC(C)CCCC(C)C1CCC2C3CC=C4CC(OC5CCC6(C)C(=CCC7C6CCC6(C)C(C(C)CCCC(C)C)CCC76)C5)CCC4(C)C3CCC12C (stereo not drawn)
inactive: [1] -0.05% | [2] -12.8% | [3] -17.1% | [4] -10.7% | [5] -1.75% | [6] 4.8%

O=C(CN1CCOCC1)NC(=O)c1ccccc1
inactive: [1] -3.6% | [2] -3.6% | [3] 6.25% | [4] 1.5% | [5] -0.1% | [6] -10.7%
